± gives the standard deviation of the averaged measurements.
Legend:
DLD1 [1] = assay: cell viability (CellTiter-Glo) relative to plate median (fraction of plate median); higher = more viable cells; settings: 5 µM; treatment time 24 h; reporter: 7TFP
Summary of the method: (§1)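 Each entry is a luminescence signal normalised to the plate median, averaged over independent replicates. The replicate count was two, and the cells were colorectal cancer lines with stable lentiviral TCF/Wnt firefly luciferase reporters exposed to library compounds at a final 5 µM for 24 h. Firefly luciferase and CellTiterGlo were measured on parallel plates.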

HCT116 = assay: as above; settings: 5 µM; treatment time 24 h; reporter: TCF4/Wnt
Summary of the method: as §1

SW480 [2] = assay: as above; settings: 5 µM; treatment time 24 h; reporter: 7TFP
Summary of the method: as §1

DLD1 [3] = assay: TCF/Wnt firefly luciferase reporter signal relative to plate median (fraction of plate median); higher = higher Wnt reporter signal; settings: 5 µM; treatment time 24 h; reporter: 7TFP
Summary of the method: as §1

SW480 [4] = assay: as above; settings: 5 µM; treatment time 24 h; reporter: 7TFP
Summary of the method: as §1

SMILES | cell viability (DLD1 [1]) | cell viability (HCT116) | cell viability (SW480 [2]) | TCF/Wnt firefly luciferase reporter signal (DLD1 [3]) | TCF/Wnt firefly luciferase reporter signal (SW480 [4])
Cc1c(OCC(F)(F)F)ccnc1C[S+]([O-])c1nc2ccccc2[nH]1 (stereo not given) | 1.07 ± 0.14 | 1.02 ± 0.061 | 0.932 ± 0.0014 | 1.09 ± 0.021 | 0.959 ± 0.011
C/N=C(/NC#N)NCCSCc1csc(NC(=N)N)n1 | 1 ± 0.068 | 0.975 ± 0.078 | 1.01 ± 0.014 | 1.12 ± 0.021 | 1.11 ± 0.064
CCCCCCCCCCCCC[N+](C)(C)Cc1ccccc1 | 0.848 ± 0.095 | 0.743 ± 0.028 | 0.96 ± 0.057 | 0.725 ± 0.15 | 0.562 ± 0.074
COc1c2c(cc3occ(-c4ccc5c(c4)OCO5)c(=O)c13)OC(C)(C)C=C2 | 0.973 ± 0.067 | 0.951 ± 0.11 | 0.9305 ± 0.005 | 0.799 ± 0.37 | 0.607 ± 0.49
Nc1ncn([C@@H]2O[C@H](CO)[C@@H](O)[C@H]2O)c(=O)n1 | 0.992 ± 0.011 | 0.945 ± 0.035 | 1.07 ± 0.092 | 1.01 ± 0.13 | 1.085 ± 0.0071
CC(C)=CCC1=C(O)C(=O)c2ccccc2C1=O | 1.055 ± 0.0071 | 1.07 ± 0.064 | 1.02 ± 0.028 | 1.15 ± 0.092 | 1.04 ± 0.064
COc1ccc2c(=O)c(CC(=O)O)coc2c1 | 0.968 ± 0.059 | 0.984 ± 0.08 | 0.968 ± 0.012 | 1 ± 0.021 | 0.985 ± 0.092
Clc1cccc(Cl)c1NC1=NCCN1 | 0.987 ± 0.033 | 0.925 ± 0.16 | 0.988 ± 0.013 | 1.065 ± 0.0071 | 1.01 ± 0.11
CS(=O)(=O)c1ccc(C2=C(c3ccccc3)C(=O)OC2)cc1 | 1 ± 0.037 | 1.04 ± 0.042 | 0.9705 ± 0.0035 | 1.19 ± 0.092 | 1.05 ± 0.071
COc1ccc2c(c1)OC[C@@H](Cc1ccc(OC)c(OC)c1)[C@@H]2O | 1.03 | 1.02 ± 0.12 | 0.963 ± 0.034 | 1 ± 0.015 | 0.973 ± 0.081
COC(=O)CC1C(C)(C)C(OC(C)=O)[C@@H]2[C@@H](OC(C)=O)[C@]34O[C@@]2(O)[C@]1(C)C3CC[C@]1(C)C4=CC(=O)O[C@H]1c1ccoc1 (stereo not given in full) | 1.02 ± 0.11 | 1.02 ± 0.098 | 1.04 | 1.01 ± 0.061 | 0.992 ± 0.026
O=c1cc(-c2ccc(O)c(O)c2)oc2cc(O[C@@H]3O[C@H](CO)[C@@H](O)[C@H](O)[C@H]3O)cc(O)c12 [Luteolin-7-O-glucoside (102)] | 0.908 ± 0.058 | 0.957 ± 0.041 | 0.95 ± 0.0028 | 0.861 ± 0.052 | 1.03 ± 0.072
CC1/C(=N/O)C[C@@H]2C[C@H]1C2(C)C (stereo not given in full) | 1.07 ± 0.014 | 1.09 ± 0.014 | 1.02 ± 0.037 | 1.08 ± 0.042 | 0.919 ± 0.17
CC(=O)/C(=C\c1ccccc1)CC(=O)O | 0.984 ± 0.037 | 1.03 ± 0.047 | 1 ± 0.05 | 0.894 ± 0.0085 | 0.996 ± 0.02
CCCCCCCCNC(C)C(O)c1ccc(SC(C)C)cc1 (stereo not given) | 0.978 ± 0.021 | 1.05 ± 0.042 | 1.02 ± 0.03 | 1.08 ± 0.099 | 1.09 ± 0.085
C#C[C@]1(O)CC[C@H]2[C@@H]3CCC4=C(CCC(=O)C4)[C@H]3CC[C@@]21C | 0.905 ± 0.022 | 0.974 ± 0.14 | 0.913 ± 0.014 | 1.07 ± 0.13 | 1.07 ± 0.057
CC(=O)O[C@@H]1C[C@H]2C(C)(C)C(=O)CC[C@]2(C)[C@H]2CC[C@@]3(C)[C@H](c4ccoc4)OC(=O)[C@H]4O[C@]43[C@@]21C | 0.999 ± 0.086 | 0.986 ± 0.011 | 1.01 ± 0.026 | 0.949 ± 0.087 | 0.899 ± 0.021
COC(=O)[C@H]1[C@H]2C[C@@H]3c4[nH]c5cc(OC)ccc5c4CCN3C[C@H]2C[C@@H](OC(=O)c2cc(OC)c(OC)c(OC)c2)[C@@H]1OC | 0.932 ± 0.065 | 1.02 ± 0.07 | 0.972 ± 0.054 | 0.974 ± 0.093 | 1.01 ± 0.018
COc1ccc2[nH]c([S+]([O-])Cc3ncc(C)c(OC)c3C)nc2c1 (stereo not given) | 0.971 ± 0.084 | 1.01 ± 0.048 | 0.978 ± 0.06 | 1.09 ± 0.05 | 1.06 ± 0.11
CC(C)=CCc1c2c(c(O)c3c(=O)c(O)c(-c4ccccc4)oc13)C=CC(C)(C)O2 | 1.03 ± 0.052 | 0.998 ± 0.088 | 1.025 ± 0.0071 | 0.935 ± 0.0099 | 0.974 ± 0.011
CC(C)NCC(O)COc1cccc2ccccc12 (stereo not given) | 0.927 ± 0.16 | 0.997 ± 0.047 | 1.03 ± 0.044 | 1.01 ± 0.044 | 0.9935 ± 0.0092
CC[C@H]1OC(=O)[C@H](C)[C@@H](O[C@H]2C[C@@](C)(OC)[C@@H](O)[C@H](C)O2)[C@H](C)[C@@H](O[C@@H]2O[C@H](C)C[C@H](N(C)C)[C@H]2O)[C@](C)(O)C[C@@H](C)/C(=N\OCOCCOC)[C@H](C)[C@@H](O)[C@]1(C)O | 1.03 ± 0.079 | 1.12 ± 0.26 | 1.12 ± 0.057 | 0.907 ± 0.13 | 1.03 ± 0.05
CC(=O)O[C@@H]1CC2C(C)(C)[C@H](O)CC[C@]2(C)C2CC[C@@]3(C)[C@H](c4ccoc4)OC(=O)C4OC43[C@@]21C (stereo partly drawn) [alpha-DIHYDROGEDUNOL] | 1.03 ± 0.028 | 1.01 ± 0.032 | 1.03 | 1.02 ± 0.18 | 0.954 ± 0.025
COc1c2c(c(O)c3c4c(c(C)cc13)[C@@H]1O[C@@]3(C(OC)OC)O[C@@H]1[C@@](O[C@H]1CC(O)[C@@](O)(C(C)=O)C(C)O1)(O4)[C@@]3(O)Cn1cnc3nc(N)[nH]c(=O)c31)C(=O)C(O)CC2O[C@H]1CC(C)(O)[C@H](OC(C)=O)C(C)O1 (stereo not given in full) [Gutingimycin] | 0.932 ± 0.022 | 0.966 ± 0.0057 | 0.946 ± 0.059 | 0.87 ± 0.14 | 0.898 ± 0.07
CC(=O)N(c1onc(C)c1C)S(=O)(=O)c1ccc(N)cc1 | 1.02 ± 0.034 | 1.05 ± 0.19 | 0.935 ± 0.06 | 0.933 ± 0.0014 | 0.985 ± 0.021
COc1cc(C(N)=O)ccc1O [4-Hydroxy-3-methoxy-benzoic acid amide, Vanillic acid amide] | 0.953 ± 0.032 | 1.125 ± 0.0071 | 1.06 ± 0.014 | 1.06 ± 0.086 | 0.942 ± 0.064
CCc1ccc2c(O)c3c(cc2c1C(=O)OC)C(=O)c1c(O)ccc(O)c1C3=O | 1.04 ± 0.093 | 1.06 ± 0.099 | 1.14 ± 0.13 | 1.04 ± 0.15 | 0.967 ± 0.029
C[N+](C)(C)CCOP(=O)(O)OP(=O)([O-])OC[C@H]1O[C@@H](n2ccc(N)nc2=O)[C@H](O)[C@@H]1O | 0.923 ± 0.1 | 0.942 ± 0.016 | 1.01 ± 0.017 | 1.01 ± 0.096 | 1.04 ± 0.028
COc1cc(C)c2c(c1C=O)Oc1c(c(C)c(O)c3c1C(O)OC3=O)OC2=O (stereo not given) | 0.951 ± 0.015 | 0.956 ± 0.028 | 1.06 ± 0.014 | 0.949 ± 0.16 | 0.927 ± 0.077
